# Source: PubChem BioAssay (NCI)
# The panel holds about 83,000 compounds, 20% with a hit somewhere; the sample as a whole holds those more often.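 Single-dose data. Exposure time 48 hours. Values below 10 considered active.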 A number with no mark means an inactive call. The source made the active and inactive calls.
# System: IGROV1 ovarian
# Assay: NCI-60 one-dose screen, 48 h (100 = growth as untreated, 0 = no growth, -100 = all killed)
# Conditions: 10 µM
# Experimental: Growth inhibition of the IGROV1 human tumor cell line is measured as a screen for anti-cancer activity. Cells are grown in 96 well plates and exposed to the test compound for 48 hours. Compounds are tested at a single concentration, which is 10^-5 M for most compounds. The reported endpoint is percent growth (GI% or GIPRCNT), where numbers from 0 - 100% represent growth inhibition, and numbers from -100% - 0 represent cell death. For example, a value of 40 represents 60% growth inhibition. A value of 0 means no net growth occurred over the course of the experiment. A value of -40 indicates 40% of cells at the beginning of the experiment died by the end of the experiment. A value of -100 means all cells are dead at the end of the experiment.
# NCI-60 Human Tumor Cell Lines Screen was performed using the standard one-dose NCI protocol, which is described in more detail at https://dtp.cancer.gov/discovery_development/nci-60/default.htm.
# Compounds with GIPRCNT values below 10 were considered active. Activity score was based on GIPRCNT using the following formula: […]
# Score is 0 for GIPRCNT values of 100 or above, 50 for GIPRCNT values of 0, and 100 for GIPRCNT values of -100.
row,Compound,growth
1,O=C(CCc1ccco1)NC1CCN(CC2(c3ccc(Cl)cc3)CCC2)CC1,30.1%
2,CC(C)C1c2ccc(O)cc2Oc2nc(N)c(C#N)c(N)c21 (stereo not given),111%
3,COc1cc(/C=C\c2cc(OC)c(OC)c(OC)c2)cc(N/C=C\C(=O)c2ccc(OC(F)(F)F)cc2)c1OC,48.3%
4,CCN1CC2(CN(CC)C1=S)C(=O)NC(=O)NC2=O,103%
5,CC[C@@H](C)/C=C(C)/C=C/C(=O)c1c(O)c(-c2ccc(O)cc2)cn(O)c1=O,5.54% (active)
6,O=C1NC2(CCNCC2)Nc2ccccc21,113%
7,COc1cc(CNCCc2ccc(Cl)cc2)cc(OC)c1O,81.3%
8,O=C1NC(=O)C(=Cc2cn(Cc3ccccc3)c3ccccc23)C(=O)N1,-26.7% (active)
9,CC(=O)O[C@H]1CC[C@H]2[C@@H]3CC[C@H]4CC=C(C)C[C@]4(C)[C@H]3CC[C@]12C,107%
10,c1ccc(-c2ccc3ccccc3[o+]2)cc1,82.7%
11,COC(=O)C[Se]C(=O)c1ccccc1OC(C)=O,52%
12,CSc1ccccc1NP1(=O)OCC(C)([N+](=O)[O-])CO1 (stereo not given),119%
13,CN1C(=O)NC(=O)C(N=Nc2ccc(Cl)cc2)C1=O (stereo not given),129%
14,COc1ccc(C2=NN(c3ccccc3)C(c3sc(N(CCCl)CCCl)nc3Cl)C2)cc1 (stereo not given),121%
15,ClCCN(CCCl)c1nc(Cl)c(C2CC(c3ccc(Cl)cc3)=NN2c2cc(Cl)cc(Cl)c2)s1 (stereo not given),102%
16,O=CC(Br)C(Br)c1ccccc1 (stereo not given),74.8%
17,CC(=O)N1N=C(c2ccccc2)CC1c1sc(N(CCCl)CCCl)nc1Cl (stereo not given),101%
18,CC[C@]12C=CCN3CC[C@@]4(c5ccc(OC)cc5N(C)[C@H]4[C@@](O)(C(=O)OC)[C@@H]1OC(=O)CCCN1CCN(CCCC(=O)O[C@@H]4[C@]5(CC)C=CCN6CC[C@@]7(c8ccc(OC)cc8N(C)[C@H]7[C@@]4(O)C(=O)OC)[C@@H]65)CC1)[C@@H]32,-76.6% (active)
19,CNc1ccc(C(=O)CC(O)CCC(C)C2OC(=O)CC(O)CC(=O)CC(O)CC(O)CC(O)CC(O)CC3(O)CC(O)C(C(=O)OC)C(CC(O[C@@H]4O[C@H](C)[C@@H](O)[C@H](N)[C@@H]4O)/C=C/C=C/C=C/C=C/C=C/C=C/C=C/C2C)O3)cc1 (stereo not given in full),3.21% (active)
20,CCOCC1(CCc2ccccc2)C(=O)NC(=S)NC1=O,107%

row,Compound,growth
1,N#[N+]c1nc2nc(N)[nH]c(=O)c2[nH]1,107%
2,CC1([N+](=O)[O-])COP(=O)(Nc2ccc(F)cc2)OC1 (stereo not given),103%
3,Cc1cc(CCl)c(C)cc1CCl,26.4%
4,CC(=O)OC1CCC2(C)C(=CCC3C4CC(CN5CC5)C(=O)C4(C)CCC32)C1 (stereo not given),89.2%
5,Cc1cccc(N(C)c2cccc3c2C(=O)[Se]C3)c1C,28.2%
6,N#C[Se]CCCNS(=O)(=O)C1CC2C=CC1C2 (stereo not given),-52.5% (active)
7,NC(=O)NC(=O)CI,69.5%
8,N#C[Se]CCN1C(=O)C2C(C1=O)[C@H]1C=C[C@@H]2S1 (stereo not given in full),-54.4% (active)
9,C=CCC1(CC)C(=O)NC(=S)NC1=O,107%
10,Nc1ccc([N+](=O)[O-])c2c1Oc1ccccc1O2,28%
11,Cc1ccc(C(=O)C2CN(C)CCC2(O)c2ccc(C)cc2)cc1 (stereo not given),124%
12,COc1ccccc1N1CCN(CCc2c[nH]c3cc4c(cc23)OCO4)CC1,-33.9% (active)
13,O=[N+]([O-])c1cc([N+](=O)[O-])c(Cl)c(Cl)c1Cl,22%
14,O=C(C(=O)N1CCCC1)c1cn(CCCCCn2cc(C(=O)C(=O)N3CCCC3)c3ccccc32)c2ccccc12,98.8%
15,CC12CCC(=O)C=C1C(O)CC1C2CCC2(C)C(O)CCC12 (stereo not given),106%
16,O=C(O)CC(Br)C(=O)CBr (stereo not given),109%
17,O=C(N/N=C/c1ccc(N(CCCl)CCCl)cc1)c1cc(=O)[nH]c(=O)[nH]1,83.9%
18,O=C1NC(=O)C(CN2C(=O)C3(c4ccccc42)[C@H](Cl)C(=O)N3c2ccccc2)C(=O)N1 (stereo not given in full),49.4%
19,COP(=S)(OC)Oc1ccc(SC)c(C)c1,99.7%
20,O=C1NC(=O)C(Cc2ccccc2)(Cc2ccccc2)C(=O)N1,114%
